Test results published in PubChem BioAssay (NCI).
The panel holds about 83,000 compounds, 20% with a hit somewhere; the sample as a whole holds those more often.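 Assay: single dose, 48 h. Readout: percent growth (0 = no net growth; negative = cell death). Active: <10.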 Activity calls are given as the source filed them.

Tests used:
Experiment in all cases: NCI-60 one-dose screen, 48 h (100 = growth as untreated, 0 = no growth, -100 = all killed)
Conditions in all cases: 10 µM unless noted
EKVX NSCLC = tested on: EKVX NSCLC
SN12C renal = tested on: SN12C renal
UO-31 renal = tested on: UO-31 renal
TK-10 renal = tested on: TK-10 renal
ACHN renal = tested on: ACHN renal
CAKI-1 renal = tested on: CAKI-1 renal
CCRF-CEM leukemia = tested on: CCRF-CEM leukemia
MOLT-4 leukemia = tested on: MOLT-4 leukemia
SR leukemia = tested on: SR leukemia
RPMI-8226 leukemia = tested on: RPMI-8226 leukemia
OVCAR-8 ovarian = tested on: OVCAR-8 ovarian
OVCAR-5 ovarian = tested on: OVCAR-5 ovarian
OVCAR-4 ovarian = tested on: OVCAR-4 ovarian
SK-OV-3 ovarian = tested on: SK-OV-3 ovarian
OVCAR-3 ovarian = tested on: OVCAR-3 ovarian
HS 578T breast = tested on: HS 578T breast
NCI/ADR-RES ovarian = tested on: NCI/ADR-RES ovarian
A498 renal = tested on: A498 renal
IGROV1 ovarian = tested on: IGROV1 ovarian

Measured: growth

Cc1ccc(S(=O)(=O)NNC(=O)/C(=C\c2ccc(Cl)cc2)c2nc3ccccc3s2)cc1
inactive: EKVX NSCLC 91.1% | SN12C renal 92.5% | UO-31 renal 75.1% | TK-10 renal 132% | ACHN renal 97.7% | CAKI-1 renal 83.8% | CCRF-CEM leukemia 83.6% | MOLT-4 leukemia 80.1% | SR leukemia 72.8% | RPMI-8226 leukemia 87% | OVCAR-8 ovarian 88.1% | OVCAR-5 ovarian 110% | OVCAR-4 ovarian 94.2% | SK-OV-3 ovarian 105% | OVCAR-3 ovarian 96% | HS 578T breast 98.1% | NCI/ADR-RES ovarian 97.8%

CCCCC/C=C/C(C)=C/C1CC(C)C/C=C/CCC(O)C(OC(N)=O)CCC(C)CC(O)C(C)C(=O)O1 (centres undefined)
inactive: EKVX NSCLC 91.9% | SN12C renal 97.2% | UO-31 renal 64.3% | TK-10 renal 100% | ACHN renal 73.1% | CAKI-1 renal 78.9% | A498 renal 71.7% | RPMI-8226 leukemia 56.3% | OVCAR-8 ovarian 98.5% | OVCAR-5 ovarian 102% | OVCAR-4 ovarian 107% | SK-OV-3 ovarian 111% | IGROV1 ovarian 87.3% | OVCAR-3 ovarian 129% | HS 578T breast 94% | NCI/ADR-RES ovarian 96%

COc1ccc(OC)c(CCn2cncc2-c2c[nH]c3ccccc23)c1
inactive: EKVX NSCLC 64.8% | SN12C renal 72% | UO-31 renal 46.6% | TK-10 renal 149% | ACHN renal 76.7% | CAKI-1 renal 66.7% | A498 renal 61.8% | CCRF-CEM leukemia 68.1% | MOLT-4 leukemia 75.3% | SR leukemia 60.1% | RPMI-8226 leukemia 45.6% | OVCAR-8 ovarian 89.4% | OVCAR-5 ovarian 94.4% | OVCAR-4 ovarian 44.6% | SK-OV-3 ovarian 72.9% | IGROV1 ovarian 44% | OVCAR-3 ovarian 57% | NCI/ADR-RES ovarian 71.1%

C=CCN1C(=O)/C(=C/C(=O)OC)S/C1=N\NC(=O)c1cc2ccc1/C=C\c1ccc(cc1)/C=C\2
inactive: EKVX NSCLC 90.8% | SN12C renal 86.9% | UO-31 renal 75.4% | TK-10 renal 108% | ACHN renal 87.9% | CAKI-1 renal 87.8% | CCRF-CEM leukemia 22.9% | MOLT-4 leukemia 35.4% | OVCAR-8 ovarian 88.2% | OVCAR-5 ovarian 96.1% | SK-OV-3 ovarian 140% | IGROV1 ovarian 89.2% | OVCAR-3 ovarian 86.4% | HS 578T breast 93.6% | NCI/ADR-RES ovarian 89.5%
active: SR leukemia 1.79%

COc1ccc(NC(=O)c2cc(NCc3cc(O)ccc3O)ccc2O)cc1
inactive: EKVX NSCLC 100% | SN12C renal 85.8% | UO-31 renal 65.8% | TK-10 renal 118% | ACHN renal 97.4% | CAKI-1 renal 107% | CCRF-CEM leukemia 28.5% | MOLT-4 leukemia 65.2% | SR leukemia 39.3% | RPMI-8226 leukemia 49.5% | OVCAR-8 ovarian 83.3% | OVCAR-5 ovarian 116% | OVCAR-4 ovarian 91.9% | SK-OV-3 ovarian 86% | IGROV1 ovarian 88.4% | OVCAR-3 ovarian 84.3% | HS 578T breast 90.1% | NCI/ADR-RES ovarian 101%

C=C1C(=O)O[C@H]2[C@H]1CC/C(CNC(=O)CCc1ccc(OC)cc1)=C\CC[C@@]1(C)O[C@@H]21
active: CCRF-CEM leukemia 4.85%
inactive: EKVX NSCLC 71.4% | SN12C renal 35.9% | UO-31 renal 53% | TK-10 renal 33.5% | ACHN renal 31.6% | CAKI-1 renal 38.1% | MOLT-4 leukemia 67.8% | SR leukemia 14.3% | RPMI-8226 leukemia 51.4% | OVCAR-8 ovarian 39.2% | OVCAR-5 ovarian 82% | OVCAR-4 ovarian 80% | SK-OV-3 ovarian 103% | IGROV1 ovarian 61.7% | HS 578T breast 86.4% | NCI/ADR-RES ovarian 95.4%

CCOC(=O)C1=C(C)NC(SCc2cc(=O)oc3ccc(F)cc23)=N[C@@H]1c1cccc2ccccc12
inactive: EKVX NSCLC 114% | SN12C renal 93.3% | UO-31 renal 79.9% | TK-10 renal 105% | ACHN renal 91.9% | CAKI-1 renal 87.8% | CCRF-CEM leukemia 102% | MOLT-4 leukemia 84.7% | SR leukemia 83.5% | RPMI-8226 leukemia 90.5% | OVCAR-8 ovarian 89.5% | OVCAR-5 ovarian 119% | OVCAR-4 ovarian 102% | SK-OV-3 ovarian 92.5% | OVCAR-3 ovarian 92.4% | HS 578T breast 106% | NCI/ADR-RES ovarian 98.7%

Cn1c(-c2c(N)n(CCCN3CCOCC3)c3nc(C#N)c(C#N)nc23)nc2ccccc21
active: ACHN renal -79.1% | SR leukemia -57.7% | RPMI-8226 leukemia 5.09%
inactive: EKVX NSCLC 66.3% | SN12C renal 40.5% | UO-31 renal 12.4% | TK-10 renal 46.8% | CAKI-1 renal 57.6% | A498 renal 90.6% | MOLT-4 leukemia 31.5% | OVCAR-8 ovarian 48.1% | OVCAR-5 ovarian 82% | OVCAR-4 ovarian 73.7% | SK-OV-3 ovarian 93.6% | IGROV1 ovarian 65.6% | OVCAR-3 ovarian 65.5% | HS 578T breast 94.3% | NCI/ADR-RES ovarian 78.6%

COc1cccc(/C=N/NC(=O)c2cnn3c2NC(c2ccccc2)C3)c1Oc1ccccc1 (centres undefined)
inactive: EKVX NSCLC 93.7% | SN12C renal 104% | UO-31 renal 77.4% | TK-10 renal 94.3% | ACHN renal 87% | CAKI-1 renal 78.2% | CCRF-CEM leukemia 79.4% | MOLT-4 leukemia 75.2% | SR leukemia 43.1% | RPMI-8226 leukemia 100% | OVCAR-8 ovarian 89% | OVCAR-5 ovarian 97.4% | OVCAR-4 ovarian 98.9% | SK-OV-3 ovarian 90.8% | IGROV1 ovarian 78.4% | OVCAR-3 ovarian 42% | HS 578T breast 93.4% | NCI/ADR-RES ovarian 87.9%

COc1ccc(-c2nc3sccn3c2/C=C/C(=O)c2ccc3c(c2)OCO3)cc1
inactive: EKVX NSCLC 85.4% | SN12C renal 86.1% | UO-31 renal 73.5% | TK-10 renal 119% | ACHN renal 73.3% | CAKI-1 renal 78.3% | A498 renal 113% | CCRF-CEM leukemia 18.3% | SR leukemia 41.4% | RPMI-8226 leukemia 10.5% | OVCAR-8 ovarian 80.9% | OVCAR-5 ovarian 108% | OVCAR-4 ovarian 46.1% | SK-OV-3 ovarian 170% | IGROV1 ovarian 85.1% | OVCAR-3 ovarian 84.8% | HS 578T breast 96.9% | NCI/ADR-RES ovarian 75.7%

Cn1c(N2NC(=O)C(N=Nc3ccc(S(N)(=O)=O)cc3)C2=O)nc(-c2ccco2)c(C#N)c1=O (centres undefined)
active: MOLT-4 leukemia 4.74% | SR leukemia 1.63%
inactive: EKVX NSCLC 107% | SN12C renal 92.6% | UO-31 renal 63.2% | TK-10 renal 131% | ACHN renal 81.6% | CAKI-1 renal 69.8% | A498 renal 122% | OVCAR-8 ovarian 90.2% | OVCAR-5 ovarian 115% | OVCAR-4 ovarian 59.2% | SK-OV-3 ovarian 102% | IGROV1 ovarian 30.7% | OVCAR-3 ovarian 72.7% | HS 578T breast 104% | NCI/ADR-RES ovarian 93%

CCCCCN1C=C/C(=C\C(=O)N2CCCc3ccccc32)c2ccccc21
inactive: EKVX NSCLC 76.4% | SN12C renal 89.9% | UO-31 renal 75.5% | TK-10 renal 105% | ACHN renal 106% | CAKI-1 renal 80.3% | CCRF-CEM leukemia 69.7% | SR leukemia 61.6% | RPMI-8226 leukemia 43.9% | OVCAR-8 ovarian 89.3% | OVCAR-5 ovarian 99.8% | OVCAR-4 ovarian 75.2% | SK-OV-3 ovarian 95% | IGROV1 ovarian 77.9% | OVCAR-3 ovarian 84.5% | HS 578T breast 94.8% | NCI/ADR-RES ovarian 107%

O=C1c2ccccc2CCC12OC2c1cn(-c2ccccc2)nc1-c1ccc(Cl)cc1 (centres undefined)
inactive: EKVX NSCLC 96.7% | SN12C renal 101% | UO-31 renal 88.6% | TK-10 renal 113% | ACHN renal 98.8% | CAKI-1 renal 74.3% | A498 renal 91.9% | CCRF-CEM leukemia 86.3% | SR leukemia 70.4% | RPMI-8226 leukemia 81.3% | OVCAR-8 ovarian 94.5% | OVCAR-5 ovarian 111% | OVCAR-4 ovarian 99.2% | SK-OV-3 ovarian 111% | IGROV1 ovarian 95.1% | OVCAR-3 ovarian 115% | HS 578T breast 93.3% | NCI/ADR-RES ovarian 102%

Cn1nc(CC#N)c2c(=N)n(N)cnc21
inactive: EKVX NSCLC 94.4% | SN12C renal 98.6% | UO-31 renal 80.1% | TK-10 renal 104% | ACHN renal 108% | CAKI-1 renal 95.3% | CCRF-CEM leukemia 126% | SR leukemia 93.4% | RPMI-8226 leukemia 117% | OVCAR-8 ovarian 104% | OVCAR-5 ovarian 93.5% | OVCAR-4 ovarian 114% | SK-OV-3 ovarian 99.8% | IGROV1 ovarian 103% | OVCAR-3 ovarian 112% | HS 578T breast 114% | NCI/ADR-RES ovarian 113%

Cc1ccc(/C=C(/C#N)n2nnc3cccc(F)c32)cc1
active: CCRF-CEM leukemia 4.82% | MOLT-4 leukemia 5.52% | SR leukemia 9.82% | RPMI-8226 leukemia -4.51% | OVCAR-8 ovarian 8.47% | OVCAR-5 ovarian 0.132% | OVCAR-3 ovarian -53.2% | HS 578T breast -14.8% | NCI/ADR-RES ovarian -33.1%
inactive: EKVX NSCLC 37.6% | SN12C renal 12.7% | UO-31 renal 15.6% | TK-10 renal 25.5% | ACHN renal 18.5% | CAKI-1 renal 20.1% | OVCAR-4 ovarian 23% | SK-OV-3 ovarian 27.8% | IGROV1 ovarian 17.6%

Brc1ccc(Nc2csc(-c3ccccn3)n2)cc1
inactive: EKVX NSCLC 85.4% | SN12C renal 91.6% | UO-31 renal 52.2% | TK-10 renal 119% | ACHN renal 82.4% | CAKI-1 renal 63.6% | CCRF-CEM leukemia 97.2% | MOLT-4 leukemia 96.6% | SR leukemia 97.3% | RPMI-8226 leukemia 98% | OVCAR-8 ovarian 98.6% | OVCAR-5 ovarian 76.6% | OVCAR-4 ovarian 101% | SK-OV-3 ovarian 82.8% | IGROV1 ovarian 63.4% | OVCAR-3 ovarian 95.7% | HS 578T breast 92.4% | NCI/ADR-RES ovarian 93.5%

CCCCCC(=O)Oc1ccc(/C(=C(\C)c2ccccc2)c2ccc(OCCN3CCCCC3)cc2)cc1
inactive: EKVX NSCLC 93.7% | SN12C renal 79.5% | UO-31 renal 59.8% | TK-10 renal 85.1% | ACHN renal 96.2% | CAKI-1 renal 88.6% | CCRF-CEM leukemia 85.1% | SR leukemia 30.5% | RPMI-8226 leukemia 64.8% | OVCAR-8 ovarian 89.2% | OVCAR-5 ovarian 88.3% | OVCAR-4 ovarian 82.9% | SK-OV-3 ovarian 80.7% | OVCAR-3 ovarian 90.5% | HS 578T breast 75.6% | NCI/ADR-RES ovarian 76.3%
